Each structure is given as a SMILES string. Values without a mark were called inactive. Results filed as inconclusive are left out. Active and inactive are the calls of the source. Calls follow the shape of the full dose curve. Starred links: 1 amine or outer side, 2 acyl side, 3 side chain; linkers in the order of their positions; H or OH if unused. Positions of bridges follow the written chain, without caps; N, C: chain ends. Non-standard residues stand in square brackets, D forms with d. Residues, ends and D or L forms follow the SMILES beside them. Chains are numbered I, II in the order given. Actinocin(9to1) = Cc1c2oc3c(C)ccc(C(=O)[*:1])c3nc-2c(C(=O)[*:2])c(N)c1=O; NMeV = CN[C@H](C(=O)O)C(C)C; Sar = CNCC(=O)O

Test [1] has as its target Acetylcholinesterase (Homo sapiens) (UniProt P22303). Kind of test: Acetylcholinesterase (AChE) small molecule antagonists: colormetric cell-based qHTS assay (AID 1347395). Also: nearly all actives have a fitted effect of over 30% in size. The procedure, abridged: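 SH-SY5Y cells attached overnight, exposed to compound 30 min at 37 C, then given DTNB/acetylthiocholine; after 90 min at 37 C, colorimetric thiocholine read gives cellular AChE activity.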

Test [2] has the same target. Kind of test: Acetylcholinesterase (AChE) small molecule antagonists: enzyme-based qHTS assay (AID 1347397). Also: nearly all actives have a fitted effect of over 55% in size. The note with it: Potency: AChE enzyme activity inhibition; outcome: AChE enzyme activity inhibition. In outline:
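In this quantitative HTS, compounds from the Tox21 10K collection were preincubated 30 min at ambient temperature with recombinant human AChE dispensed at 50 mU/mL. Hydrolysis of acetylthiocholine was then followed for 10 min by DTNB colour development.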
On the technique in general: In qHTS, concentration-response curves come from the screen itself.

Test [3] has the same target. Description: Acetylcholinesterase (AChE) small molecule antagonists: fluorescence cell-based qHTS assay (AID 1347398). Also: nearly all actives have a fitted effect of over 50% in size. The note with it: Potency: AChE activity; outcome: AChE activity. The procedure, abridged:
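Cells (SH-SY5Y) attached overnight, were dosed with compound or DMSO vehicle for 30 min at 37 C, and then incubated 40 min at room temperature with acetylthiocholine and Thiolite Green; green fluorescence indexed AChE activity.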

Test [4] shares this target. Description: Acetylcholinesterase (AChE) small molecule antagonists: enzyme-based qHTS assay with human liver microsomes (AID 1347399). Also: nearly all actives have a fitted effect of over 60% in size. Conditions: Potency: qHTS inhibition; outcome: qHTS inhibition. The procedure, abridged:
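Recombinant human AChE (50 mU/mL in the enzyme mix) and human liver microsomes (0.25 mg/mL final) were preincubated with compound and NADPH (0.25 mg/mL final) for 30 min at 37 C. Acetylthiocholine/DTNB was then added; thiocholine was read colorimetrically after 10 min at room temperature.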
% is scaled to controls: 0 for no effect and ±100 for the full control effect; potency is read from the fitted curve at half-maximal effect.

Chain of Acetylcholinesterase (Homo sapiens) (P22303 whole entry, looked up): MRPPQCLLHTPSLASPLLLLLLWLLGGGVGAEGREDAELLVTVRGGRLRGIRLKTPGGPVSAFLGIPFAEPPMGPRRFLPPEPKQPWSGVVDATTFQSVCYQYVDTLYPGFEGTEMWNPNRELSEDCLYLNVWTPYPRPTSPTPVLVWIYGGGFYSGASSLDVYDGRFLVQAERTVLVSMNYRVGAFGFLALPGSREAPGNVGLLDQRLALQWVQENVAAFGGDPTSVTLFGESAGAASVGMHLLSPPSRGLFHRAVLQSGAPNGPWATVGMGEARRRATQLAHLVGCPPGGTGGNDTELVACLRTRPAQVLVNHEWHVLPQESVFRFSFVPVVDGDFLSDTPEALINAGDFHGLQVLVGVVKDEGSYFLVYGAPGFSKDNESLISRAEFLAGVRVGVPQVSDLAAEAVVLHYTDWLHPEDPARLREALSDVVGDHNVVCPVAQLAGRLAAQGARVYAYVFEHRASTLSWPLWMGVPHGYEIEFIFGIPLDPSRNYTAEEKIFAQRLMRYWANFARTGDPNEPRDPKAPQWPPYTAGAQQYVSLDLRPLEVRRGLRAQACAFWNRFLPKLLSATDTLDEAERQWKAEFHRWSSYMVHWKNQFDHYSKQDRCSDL

Turning to `C=CCOC(=O)c1ccc(C(=O)OCC=C)c(C(=O)OCC=C)c1`, the Potency result in test [1], in test [2], in test [3] and in test [4] was “inactive” in each case.
For `CCOc1ccc(NC(C)=O)cc1`, the Potency result in test [1], in test [2], in test [3] and in test [4] was “inactive” throughout.
As for `ClC(c1ccccc1)(c1ccccc1)c1ccccc1`, the Potency entry in test [1], in test [2], in test [3] and in test [4] was “inactive” throughout.
As for `CC(O)CNCC(C)O` (stereo not given), the Potency entry in test [1], in test [2], in test [3] and in test [4] was “inactive” each time.
For the molecule `O=C(O)Cc1ccc(Cl)cc1Cl`, the Potency entry in test [1], in test [2], in test [3] and in test [4] was “inactive” in each case.
On to `CC(=O)Nc1ccc(C)cc1C`, for which the Potency entry in test [1], in test [2], in test [3] and in test [4] was “inactive” each time.
With `O=[N+]([O-])c1ccc(O)c2ncccc12`, the Potency entry in test [1], in test [2], in test [3] and in test [4] was “inactive” each time.
On to `C=CCOC(=O)CCCCCCCC`, for which the Potency result in test [1], in test [2], in test [3] and in test [4] was “inactive” in each case.
In the case of `CCCCOC(=O)CC(CC(=O)OCCCC)(OC(C)=O)C(=O)OCCCC`, the Potency result in test [1], in test [2], in test [3] and in test [4] was “inactive” throughout.
With `CCCCC(CC)COC(=O)C(C#N)=C(c1ccccc1)c1ccccc1` (stereo not given), the Potency entry in test [1], in test [2], in test [3] and in test [4] was “inactive” in each case.
`CCCCCCCCCCCCc1ccccc1`: the Potency entry in test [1], in test [2], in test [3] and in test [4] was “inactive” each time.
For `CN(C)CCOC(C)(c1ccccc1)c1ccccn1` (stereo not given), the Potency result in test [1], in test [2], in test [3] and in test [4] was “inactive” throughout.
Regarding `CCCCCCCCS(=O)(=O)Cl`, the Potency result in test [1], in test [2], in test [3] and in test [4] was “inactive” throughout.
On to `Cc1ccccc1Cl`, for which the Potency result in test [1], in test [2], in test [3] and in test [4] was “inactive” throughout.
In the case of `c1ccc(Sc2ccccc2)cc1`, the Potency entry in test [1], in test [2], in test [3] and in test [4] was “inactive” in each case.
`COCCCOc1cc(C[C@@H](C[C@H](N)[C@@H](O)C[C@H](C(=O)NCC(C)(C)C(N)=O)C(C)C)C(C)C)ccc1OC`: the Potency result in test [1], in test [2], in test [3] and in test [4] was “inactive” throughout.
Regarding `CCCCCC(C)N` (stereo not given), the Potency entry in test [1], in test [2], in test [3] and in test [4] was “inactive” in each case.
For the molecule `NCC(=O)CCC(=O)O`, the Potency result in test [1], in test [2], in test [3] and in test [4] was “inactive” each time.
On to `CCn1c2ccccc2c2cc(N)ccc21`, for which the Potency entry in test [1], in test [2], in test [3] and in test [4] was “inactive” in each case.
Regarding `C=CC(C)(CCC=C(C)C)OC(=O)c1ccccc1` (stereo not given), the Potency result in test [1], in test [2], in test [3] and in test [4] was “inactive” in each case.
For `OCc1cccc(Oc2ccccc2)c1`, the Potency result in test [1], in test [2], in test [3] and in test [4] was “inactive” throughout.
On to `Cc1cccc(O)c1`, for which the Potency result in test [1], in test [2], in test [3] and in test [4] was “inactive” in each case.
Regarding `O=C(O)CCNC(=O)c1ccc(N=Nc2ccc(O)c(C(=O)O)c2)cc1`, the Potency entry in test [1], in test [2], in test [3] and in test [4] was “inactive” throughout.
As for `CO/N=C(\C(=O)O)c1csc(NC(=O)CCl)n1`, the Potency entry in test [1], in test [2], in test [3] and in test [4] was “inactive” throughout.
Take `Cc1cc(O)c(Cl)c(C)c1Cl`: the Potency result in test [1], in test [2], in test [3] and in test [4] was “inactive” in each case.
Take `CCC(C)(C)c1cc(O)c(C(C)(C)CC)cc1O`: the Potency entry in test [1], in test [2], in test [3] and in test [4] was “inactive” in each case.
On to `CCCCC[Si](OCC)(OCC)OCC`, for which the Potency entry in test [1], in test [2], in test [3] and in test [4] was “inactive” each time.
For `C=C(C)C(=O)OCCCCCCCCCCCC`, the Potency result in test [1], in test [2], in test [3] and in test [4] was “inactive” each time.
`CN(C)CCN(C)CCN(C)C`: the Potency result in test [1], in test [2], in test [3] and in test [4] was “inactive” throughout.
For the molecule `CCCCN1C[C@H](O)[C@@H](O)[C@H](O)[C@H]1CO`, the Potency entry in test [1], in test [2], in test [3] and in test [4] was “inactive” in each case.
As to `COc1ccccc1C=O`, the Potency result in test [1], in test [2], in test [3] and in test [4] was “inactive” throughout.
Regarding `COc1cc2[nH]c(=O)[nH]c(=O)c2cc1OC`, the Potency result in test [1], in test [2], in test [3] and in test [4] was “inactive” each time.
Take `O=C(O)c1cc(Cl)cc(Cl)c1`: the Potency entry in test [1], in test [2], in test [3] and in test [4] was “inactive” each time.
With `CSc1nnc(C(C)(C)C)c(=O)[nH]1`, the Potency entry in test [1], in test [2], in test [3] and in test [4] was “inactive” throughout.
Take `Cc1cccc(Nc2cc(Cl)nc(SCC(=O)O)n2)c1C`: the Potency result in test [1], in test [2], in test [3] and in test [4] was “inactive” throughout.
On to `CCCCSCCCC`, for which the Potency result in test [1], in test [2], in test [3] and in test [4] was “inactive” in each case.
As for `CC(C)(CO)COC(=O)C(C)(C)CO`, the Potency entry in test [1], in test [2], in test [3] and in test [4] was “inactive” in each case.
As for `CC(CCc1ccccc1)NCC(O)c1ccc(O)c(C(N)=O)c1` (stereo not given), the Potency result in test [1], in test [2], in test [3] and in test [4] was “inactive” throughout.
Turning to `Cc1cc2nc3ccc(=[N+](C)C)cc-3sc2cc1N`, the Potency is 1.38 µM (active) in test [1], 4.9 µM (active) in test [2], 2.19 µM (active) in test [3] and 24.5 µM (active) in test [4].
The like results for `C=CCCCCCC` were, in that order, “inactive”, “inactive”, “inactive” and “inactive”.
As for `OCC(CO)(CO)COCC(CO)(CO)CO`, the Potency entry in test [1], in test [2], in test [3] and in test [4] was “inactive” throughout.
In the case of `Cc1cc(C)c(N=Nc2c(O)c(S(=O)(=O)O)cc3cc(S(=O)(=O)O)ccc23)cc1C`, the activity, negative = inhibition in test [1] is 0.116% [at 10.5 µM]. In addition, the activity change, negative = inhibition in test [2] was 0.136% [at 10.5 µM]; in test [3], -0.662% [at 10.5 µM]; in test [4], 0.432% [at 10.5 µM].
Regarding `Cc1c2oc3c(C)ccc(C(=O)N[C@@H]4C(=O)N[C@H](C(C)C)C(=O)N5CCC[C@H]5C(=O)N(C)CC(=O)N(C)[C@@H](C(C)C)C(=O)O[C@@H]4C)c3nc-2c(C(=O)N[C@@H]2C(=O)N[C@H](C(C)C)C(=O)N3CCC[C@H]3C(=O)N(C)CC(=O)N(C)[C@@H](C(C)C)C(=O)O[C@@H]2C)c(N)c1=O` (I: T[dV]P[Sar][NMeV] / II: T[dV]P[Sar][NMeV]; ester I:1-I:C, II:1-II:C; linker I:N-II:N via Actinocin(9to1)), the Potency entry in test [1], in test [2], in test [3] and in test [4] was “inactive” throughout.
For the molecule `O=Cc1cccc([N+](=O)[O-])c1`, the Potency result in test [1], in test [2], in test [3] and in test [4] was “inactive” throughout.
`O=C1NC(=O)[C@@]2(CCOc3ccc(F)cc32)N1`: the Potency entry in test [1], in test [2], in test [3] and in test [4] was “inactive” throughout.
As for `CN(C)CCOC(c1ccccc1)c1ccc(Br)cc1` (stereo not given), the Potency entry in test [1], in test [2], in test [3] and in test [4] was “inactive” throughout.
In the case of `CCCCCCCCCC(=O)OCC`, the Potency result in test [1], in test [2], in test [3] and in test [4] was “inactive” throughout.
With `C[C@H]1COc2c(C3(N)CC3)c(F)cc3c(=O)c(C(=O)O)cn1c23`, the Potency result in test [1], in test [2], in test [3] and in test [4] was “inactive” in each case.
Take `CCCCCCCCOS(=O)(=O)O`: the Potency entry in test [1], in test [2], in test [3] and in test [4] was “inactive” each time.
With `CCSC(=O)N(CC(C)C)CC(C)C`, the Potency entry in test [1], in test [2], in test [3] and in test [4] was “inactive” each time.
As to `CCC(=O)C1CC(C(C)C)CC=C1C` (stereo not given), the Potency entry in test [1], in test [2], in test [3] and in test [4] was “inactive” throughout.
As for `CN(C)Cc1cc(CN(C)C)c(O)c(CN(C)C)c1`, the Potency entry in test [1], in test [2], in test [3] and in test [4] was “inactive” throughout.
Take `CCCCN=C(N)N=C(N)N`: the Potency entry in test [1], in test [2], in test [3] and in test [4] was “inactive” each time.
Turning to `[Cl][Nd]([Cl])[Cl]`, the Potency entry in test [1], in test [2], in test [3] and in test [4] was “inactive” throughout.
In the case of `CC(C)c1cccc(C(C)C)c1N`, the Potency result in test [1], in test [2], in test [3] and in test [4] was “inactive” throughout.
`Cc1ccc2ncccc2c1`: the Potency entry in test [1], in test [2], in test [3] and in test [4] was “inactive” each time.
Consider `CCCOCCOCCOCCO`, for which the Potency entry in test [1], in test [2], in test [3] and in test [4] was “inactive” throughout.
For `Cc1cccc(C)c1O`, the Potency entry in test [1], in test [2], in test [3] and in test [4] was “inactive” each time.
Regarding `Nc1nc2ccccc2[nH]1`, the Potency result in test [1], in test [2], in test [3] and in test [4] was “inactive” each time.
In the case of `CCC(=O)OCCc1ccccc1`, the Potency entry in test [1], in test [2], in test [3] and in test [4] was “inactive” each time.

Values taken from PubChem BioAssay (Tox21).
